Where a chain is given by its changes, count along the chain named. Whole data set: some 16,000 sequences, median “ka relative to ugcaugu” near 0.0091, cut for the highest 2% near 0.032. Only a selection was taken, and the highest values are over-represented in it overall.
T1: RBFOX1 RRM (Homo sapiens, UniProt Q9NWB1 109-208)
T1 sequence: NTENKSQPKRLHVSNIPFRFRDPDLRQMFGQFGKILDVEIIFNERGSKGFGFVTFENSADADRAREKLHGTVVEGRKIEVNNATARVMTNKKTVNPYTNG

B1: UACUGGA (DNA:RNA)
RNA: GGGAGACCGGAAUUCAGAUUGUCCUACUGGAUUAAAUCCCGUCGUAGCCACCA
DNA 1: CAATCTGAATTCCGGTCTCCC
DNA 2: TGGTGGCTACGACGGGATT
B2: UCGUGAG (DNA:RNA)
RNA: B1 RNA with A26C, C27G, G30A, A31G
DNA 1: CAATCTGAATTCCGGTCTCCC
DNA 2: TGGTGGCTACGACGGGATT
B3: UGGCCGA (DNA:RNA)
RNA: B1 RNA with A26G, C27G, U28C, G29C
DNA 1: CAATCTGAATTCCGGTCTCCC
DNA 2: TGGTGGCTACGACGGGATT
B4: UGUGGCC (DNA:RNA)
RNA: B1 RNA with A26G, C27U, U28G, G30C, A31C
DNA 1: CAATCTGAATTCCGGTCTCCC
DNA 2: TGGTGGCTACGACGGGATT
B5: UGGCCUG (DNA:RNA)
RNA: B1 RNA with A26G, C27G, U28C, G29C, G30U, A31G
DNA 1: CAATCTGAATTCCGGTCTCCC
DNA 2: TGGTGGCTACGACGGGATT
B6: UGGCCGC (DNA:RNA)
RNA: B1 RNA with A26G, C27G, U28C, G29C, A31C
DNA 1: CAATCTGAATTCCGGTCTCCC
DNA 2: TGGTGGCTACGACGGGATT
B7: UGGCCGG (DNA:RNA)
RNA: B1 RNA with A26G, C27G, U28C, G29C, A31G
DNA 1: CAATCTGAATTCCGGTCTCCC
DNA 2: TGGTGGCTACGACGGGATT
B8: UGGCCUC (DNA:RNA)
RNA: B1 RNA with A26G, C27G, U28C, G29C, G30U, A31C
DNA 1: CAATCTGAATTCCGGTCTCCC
DNA 2: TGGTGGCTACGACGGGATT
B9: UGCGGUG (DNA:RNA)
RNA: B1 RNA with A26G, U28G, G30U, A31G
DNA 1: CAATCTGAATTCCGGTCTCCC
DNA 2: TGGTGGCTACGACGGGATT
B10: CAUGUGG (DNA:RNA)
RNA: B1 RNA with U25C, C27U, U28G, G29U, A31G
DNA 1: CAATCTGAATTCCGGTCTCCC
DNA 2: TGGTGGCTACGACGGGATT
B11: GCUACAC (DNA:RNA)
RNA: GGGAGACCGGAAUUCAGAUUGUCCGCUACACUUAAAUCCCGUCGUAGCCACCA
DNA 1: CAATCTGAATTCCGGTCTCCC
DNA 2: TGGTGGCTACGACGGGATT
B12: CAAUAAC (DNA:RNA)
RNA: B11 RNA with G25C, C26A, U27A, A28U, C29A
DNA 1: CAATCTGAATTCCGGTCTCCC
DNA 2: TGGTGGCTACGACGGGATT
B13: CGAGGGG (DNA:RNA)
RNA: B1 RNA with U25C, A26G, C27A, U28G, A31G
DNA 1: CAATCTGAATTCCGGTCTCCC
DNA 2: TGGTGGCTACGACGGGATT
B14: AAUAUAG (DNA:RNA)
RNA: B11 RNA with G25A, C26A, C29U, C31G
DNA 1: CAATCTGAATTCCGGTCTCCC
DNA 2: TGGTGGCTACGACGGGATT
B15: GCUGCUA (DNA:RNA)
RNA: B11 RNA with A28G, A30U, C31A
DNA 1: CAATCTGAATTCCGGTCTCCC
DNA 2: TGGTGGCTACGACGGGATT
B16: UGGAUGA (DNA:RNA)
RNA: B1 RNA with A26G, C27G, U28A, G29U
DNA 1: CAATCTGAATTCCGGTCTCCC
DNA 2: TGGTGGCTACGACGGGATT
B17: UGAGUCU (DNA:RNA)
RNA: B1 RNA with A26G, C27A, U28G, G29U, G30C, A31U
DNA 1: CAATCTGAATTCCGGTCTCCC
DNA 2: TGGTGGCTACGACGGGATT
B18: UCCUGGA (DNA:RNA)
RNA: B1 RNA with A26C
DNA 1: CAATCTGAATTCCGGTCTCCC
DNA 2: TGGTGGCTACGACGGGATT
B19: UGGAUUG (DNA:RNA)
RNA: B11 RNA with G25U, C26G, U27G, C29U, A30U, C31G
DNA 1: CAATCTGAATTCCGGTCTCCC
DNA 2: TGGTGGCTACGACGGGATT
B20: UGCUGGA (DNA:RNA)
RNA: B1 RNA with A26G
DNA 1: CAATCTGAATTCCGGTCTCCC
DNA 2: TGGTGGCTACGACGGGATT
B21: UGAUGGA (DNA:RNA)
RNA: B1 RNA with A26G, C27A
DNA 1: CAATCTGAATTCCGGTCTCCC
DNA 2: TGGTGGCTACGACGGGATT
B22: UGGAUGG (DNA:RNA)
RNA: B1 RNA with A26G, C27G, U28A, G29U, A31G
DNA 1: CAATCTGAATTCCGGTCTCCC
DNA 2: TGGTGGCTACGACGGGATT
B23: UGGAGUC (DNA:RNA)
RNA: B11 RNA with G25U, C26G, U27G, C29G, A30U
DNA 1: CAATCTGAATTCCGGTCTCCC
DNA 2: TGGTGGCTACGACGGGATT
B24: UGGAUGC (DNA:RNA)
RNA: B11 RNA with G25U, C26G, U27G, C29U, A30G
DNA 1: CAATCTGAATTCCGGTCTCCC
DNA 2: TGGTGGCTACGACGGGATT
B25: UGGAUUC (DNA:RNA)
RNA: B11 RNA with G25U, C26G, U27G, C29U, A30U
DNA 1: CAATCTGAATTCCGGTCTCCC
DNA 2: TGGTGGCTACGACGGGATT
B26: UGGAAUC (DNA:RNA)
RNA: B11 RNA with G25U, C26G, U27G, C29A, A30U
DNA 1: CAATCTGAATTCCGGTCTCCC
DNA 2: TGGTGGCTACGACGGGATT
B27: UGGAGGC (DNA:RNA)
RNA: B1 RNA with A26G, C27G, U28A, A31C
DNA 1: CAATCTGAATTCCGGTCTCCC
DNA 2: TGGTGGCTACGACGGGATT
B28: ACAACCU (DNA:RNA)
RNA: B11 RNA with G25A, U27A, A30C, C31U
DNA 1: CAATCTGAATTCCGGTCTCCC
DNA 2: TGGTGGCTACGACGGGATT
B29: AGCGAAA (DNA:RNA)
RNA: B1 RNA with U25A, A26G, U28G, G29A, G30A
DNA 1: CAATCTGAATTCCGGTCTCCC
DNA 2: TGGTGGCTACGACGGGATT
B30: UUUUUGU (DNA:RNA)
RNA: B1 RNA with A26U, C27U, G29U, A31U
DNA 1: CAATCTGAATTCCGGTCTCCC
DNA 2: TGGTGGCTACGACGGGATT
B31: UCGUCCC (DNA:RNA)
RNA: B11 RNA with G25U, U27G, A28U, A30C
DNA 1: CAATCTGAATTCCGGTCTCCC
DNA 2: TGGTGGCTACGACGGGATT

target: T1, RBFOX1 RRM; assay: EMSA; HiTS-Eq, 1 nM pool, 10 min; buffer printed only for the single-RNA assays: 10 mM Tris pH 7.5, 150 mM NaCl, 3.4 mM EDTA, 0.001% NP-40, 30 C; details: tags: His6 N-terminal (pET28a); label: 5' 32P
How it was run: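 A pool of RNA with 7 randomized nucleotides, 5′-radiolabelled and with DNA-annealed flanks, was equilibrated at 1 nM for 10 min in 50 µL with purified RbFox RRM, wild type or mutant, across increasing protein concentrations. Free RNA was separated by 8% native PAGE, excised, reverse-transcribed, barcoded by PCR and sequenced. Relative association constants were obtained from read-count changes of each RNA species versus the control reaction and normalised to the cognate motif.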

| Binder | binding signal |
| --- | --- |
| B1 | 0.00358 KA relative to UGCAUGU |
| B2 | 0.00953 KA relative to UGCAUGU |
| B3 | 0.0244 KA relative to UGCAUGU |
| B4 | 0.0234 KA relative to UGCAUGU |
| B5 | 0.0426 KA relative to UGCAUGU |
| B6 | 0.0225 KA relative to UGCAUGU |
| B7 | 0.0318 KA relative to UGCAUGU |
| B8 | 0.0279 KA relative to UGCAUGU |
| B9 | 0.0288 KA relative to UGCAUGU |
| B10 | 0.00494 KA relative to UGCAUGU |
| B11 | 0.00819 KA relative to UGCAUGU |
| B12 | 0.00247 KA relative to UGCAUGU |
| B13 | 0.00639 KA relative to UGCAUGU |
| B14 | 0.00237 KA relative to UGCAUGU |
| B15 | 0.0167 KA relative to UGCAUGU |
| B16 | 0.0437 KA relative to UGCAUGU |

| Binder | binding signal |
| --- | --- |
| B17 | 0.0175 KA relative to UGCAUGU |
| B18 | 0.00715 KA relative to UGCAUGU |
| B19 | 0.0448 KA relative to UGCAUGU |
| B20 | 0.0106 KA relative to UGCAUGU |
| B21 | 0.00526 KA relative to UGCAUGU |
| B22 | 0.0304 KA relative to UGCAUGU |
| B23 | 0.0349 KA relative to UGCAUGU |
| B24 | 0.0582 KA relative to UGCAUGU |
| B25 | 0.0192 KA relative to UGCAUGU |
| B26 | 0.0233 KA relative to UGCAUGU |
| B27 | 0.0186 KA relative to UGCAUGU |
| B28 | 0.000511 KA relative to UGCAUGU |
| B29 | 0.0048 KA relative to UGCAUGU |
| B30 | 0.0281 KA relative to UGCAUGU |
| B31 | 0.00735 KA relative to UGCAUGU |

Source: publication PMC9911399, “Two distinct binding modes provide the RNA-binding protein RbFox with extraordinary sequence specificity”
